Inconclusive results are not listed. Calls of active or inactive are those of the source. No rule for the calls is given here.
What was measured:
[1] = target: L-lactate dehydrogenase (Plasmodium falciparum (isolate CDC / Honduras)) (UniProt Q27743); assay: PfLDH activity inhibition – cell lysate, 3D7 strain, counter-screen for P. falciparum growth inhibition project (AID 2304);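 also: 0% = vehicle and 100% = reference inhibitor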; conditions: P. falciparum 3D7 crude extract, LDH APAD/NBT absorbance; at 2 µM; stronger effect = higher value
[2] = inhibition of 3D7 malaria parasite growth – strain 3D7 (AID 2306);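 also: 0% = DMSO wells and 100% = chloroquine plus artemisinin control wells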; conditions: P. falciparum 3D7 erythrocytic growth, LDH absorbance, 72 h; at 2 µM; stronger effect = higher value
[3] = protection against mutant huntingtin cytotoxicity, PC12 cells, LDH release (AID 1610); conditions: PC12 mutant huntingtin toxicity, final LDH at 4 uM, stronger effect = lower value

L-lactate dehydrogenase (Plasmodium falciparum (isolate CDC / Honduras)), sequence (Q27743 whole entry, looked up): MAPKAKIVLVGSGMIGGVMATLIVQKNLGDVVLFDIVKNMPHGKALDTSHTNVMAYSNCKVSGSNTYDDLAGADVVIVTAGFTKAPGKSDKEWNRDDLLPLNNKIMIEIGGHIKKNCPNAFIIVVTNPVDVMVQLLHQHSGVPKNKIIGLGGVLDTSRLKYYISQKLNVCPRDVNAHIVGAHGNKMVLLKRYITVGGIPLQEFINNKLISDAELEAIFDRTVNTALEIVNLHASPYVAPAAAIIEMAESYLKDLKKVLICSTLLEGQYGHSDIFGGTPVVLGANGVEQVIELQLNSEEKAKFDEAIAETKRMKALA

| Structure (SMILES) | inhibition [1] | growth inhibition [2] | normalised LDH release [3] |
| --- | --- | --- | --- |
| COc1cc(Cc2cnc(N)nc2N)cc(OC)c1OC | 3% (inactive) | 88% (active) |  |
| CC(C)(C)c1ccc(C(O)CCCN2CCC(C(O)(c3ccccc3)c3ccccc3)CC2)cc1 (stereo not drawn) |  |  | 1 |
